Data on 27 compounds can be found in PubChem BioAssay (Tox21).

Assay [1] is described as follows: qHTS assay to identify small molecule agonists of the NFkB signaling pathway - cell viability counter screen (AID 1159515). Also: series mostly up to about 61 µM; % is scaled to controls: 0 for no effect and ±100 for the full control effect; nearly all actives have a fitted effect of over 55% in size. In short, it runs like this:
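Multiplexed viability readout: after the 5 hr compound exposure and 1.5 hr FRET substrate step, CellTiter-Glo reagent went into the same NFkB-bla ME-180 wells; ATP luminescence was measured after 30 min at room temperature.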
For orientation: Quantitative high-throughput screening tests each substance at several concentrations.

Assay [2] can be described thus: qHTS assay to identify small molecule agonists of the endoplasmic reticulum stress response signaling pathway (AID 1159516; active = well fitted activation curve with a large enough effect in the signal ratio in the repeat runs, not every such curve was filed as active; the % refers to the signal ratio; also: % is scaled to controls: 0 for no effect and ±100 for the full control effect). An outline of the steps:
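Tox21 10K library screened in quantitative HTS format on ESRE-bla HeLa cells, a beta-lactamase reporter under ER stress response element control; 5 hr treatment, FRET read.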

The nature of assay [3]: qHTS assay to identify small molecule antagonists of the retinoid-related orphan receptor gamma (ROR-gamma) signaling pathway - cell viability counter screen (AID 1159520; active = well fitted curve in the direction sought with a large enough effect in the repeat runs; an effect the other way counts as inactive or inconclusive; also: nearly all actives have a fitted effect of over 50% in size; also: potency is read from the fitted curve at half-maximal effect; as to activity, negative = cytotoxicity: % is scaled to controls: 0 for no effect and ±100 for the full control effect). An outline of the steps:
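Tet-on ROR gamma CHO cells (1,000/well) were plated 4 hr, given compounds in DMSO for 2 hr at 37 C, then induced with 1 uM final doxycycline for 16 hr. Viability was read as ATP by CellTiter-Glo luminescence after 30 min.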

The nature of assay [4]: qHTS assay to identify small molecule agonists of the AP-1 signaling pathway (AID 1159526). Also: % is scaled to controls: 0 for no effect and ±100 for the full control effect.
For assay [5], the target named is Retinoic acid receptor RXR-alpha (Homo sapiens) (UniProt P19793). Briefly: qHTS assay to identify small molecule agonists of the RXR signaling pathway (AID 1159527). Also: nearly all actives have a fitted effect of over 35% in size. Also: potency is read from the fitted curve at half-maximal effect. As to activation: % is scaled to controls: 0 for no effect and ±100 for the full control effect. An outline of the steps: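 Fluorescence ratio readout (460 vs 530 nm) from GeneBLAzer RXR-alpha HEK 293T cells after 16 hr compound treatment; cells seeded 5 hr beforehand in low-serum, charcoal-stripped medium.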
Chain of Retinoic acid receptor RXR-alpha (Homo sapiens) (P19793 whole entry, looked up): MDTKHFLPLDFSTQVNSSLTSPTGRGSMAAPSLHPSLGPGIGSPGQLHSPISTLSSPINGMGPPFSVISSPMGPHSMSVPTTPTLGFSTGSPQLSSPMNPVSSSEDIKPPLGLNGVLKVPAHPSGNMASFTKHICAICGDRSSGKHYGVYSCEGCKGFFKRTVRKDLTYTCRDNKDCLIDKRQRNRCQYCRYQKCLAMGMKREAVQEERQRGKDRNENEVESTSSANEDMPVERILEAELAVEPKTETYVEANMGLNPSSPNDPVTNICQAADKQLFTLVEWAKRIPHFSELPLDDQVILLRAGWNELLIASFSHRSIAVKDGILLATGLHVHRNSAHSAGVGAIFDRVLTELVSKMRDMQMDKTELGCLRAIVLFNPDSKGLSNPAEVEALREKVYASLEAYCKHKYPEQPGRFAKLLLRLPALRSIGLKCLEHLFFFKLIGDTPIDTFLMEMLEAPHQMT

A short description of assay [6]: qHTS assay to identify small molecule agonists of the vitamin D receptor (VDR) signaling pathway - cell viability counter screen (AID 743224; active = well fitted curve in the direction sought with a large enough effect in the repeat runs; an effect the other way counts as inactive or inconclusive; also: nearly all actives have a fitted effect of over 50% in size; also: potency is read from the fitted curve at half-maximal effect). In short, it runs like this:
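Viability is measured in the same wells as the VDR-bla reporter assay: after 16 h compound treatment and 2 h substrate loading, CellTiter-Glo is added and luminescence read 30 min later.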

The nature of assay [7]: qHTS assay to identify small molecule antagonists of the vitamin D receptor (VDR) signaling pathway - cell viability counter screen (AID 743225; active = well fitted curve in the direction sought with a large enough effect in the repeat runs; an effect the other way counts as inactive or inconclusive; also: nearly all actives have a fitted effect of over 50% in size; also: potency is read from the fitted curve at half-maximal effect). An outline of the steps:
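In this counter screen, VDR-bla HEK 293T cells receive test compound plus 3 nM final calcitriol for 16 h at 37C. Room-temperature steps of 2 h with the beta-lactamase substrate, then 30 min with CellTiter-Glo, precede the luminescence read.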

Assay [8] can be described thus: qHTS assay to identify small molecule agonists of the AP-1 signaling pathway - cell viability counter screen (AID 1159525). Also: nearly all actives have a fitted effect of over 55% in size. An outline of the steps: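 ME-180 AP-1-bla, 2500 cells/well, Opti-MEM + 0.5% dialyzed FBS; overnight 37 °C; cpd 15-pt titration, 5 h 37 °C; CellTiter-Glo 30 min RT; luminescence read; normalised to TOAB and DMSO controls.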
Assay [9] in a line: qHTS assay to identify small molecule agonists of the endoplasmic reticulum stress response signaling pathway - cell viability counter screen (AID 1159517). Also: series mostly up to about 61 µM; % is scaled to controls: 0 for no effect and ±100 for the full control effect; nearly all actives have a fitted effect of over 50% in size. An outline of the steps: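 CellTiter-Glo was added to wells already read for beta-lactamase FRET, and luminescence was recorded 30 min later. Cells: ESRE-bla HeLa, 1,500 per well, compound exposure 5 hr at 37 C.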
Assay [10] has as its target Nuclear receptor ROR-gamma (Homo sapiens) (UniProt P51449). The assay can be described thus: qHTS assay to identify small molecule antagonists of the retinoid-related orphan receptor gamma (ROR-gamma) signaling pathway (AID 1159521; active = well fitted curve in the direction sought with a large enough effect in the repeat runs; an effect the other way counts as inactive or inconclusive; also: nearly all actives have a fitted effect of over 50% in size; also: potency is read from the fitted curve at half-maximal effect). In short, it runs like this: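 Screening format: cell-based luciferase reporter in CHO cells with doxycycline-inducible RORγ. Compound pre-exposure lasts 2 h, doxycycline is 1 uM final, induction runs 16 h at 37 C, and ONE-Glo luminescence is read.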

Results filed as inconclusive are left out. Values without a mark were called inactive. Activity calls are given as the source filed them. Unless noted, calls follow the shape of the full dose curve.

Consider `CCOc1ccc(O)cc1`, for which the Potency result in assay [1], in [2], in assay [3], in assay [4] and in [5] was “inactive” throughout.
`COc1cccc(N(C)C(=S)Oc2ccc3c(c2)CCCC3)n1`: the Potency result in assay [6], in assay [7], in assay [1], in [2], in [8] and in assay [4] was “inactive” throughout.
`CC1=CCCC(C)(C)C12CCC(C)O2` (stereo not drawn): the Potency result in [6], in assay [2], in assay [9], in [3], in assay [8] and in [4] was “inactive” throughout. Also, the Potency result in assay [5] was “inactive”.
For the compound `COc1cc2nc(N3CCN(C(=O)C4COc5ccccc5O4)CC3)nc(N)c2cc1OC` (stereo not drawn), the Potency entry in [6], in assay [7], in assay [1], in assay [9], in [3] and in assay [8] was “inactive” throughout. Also, the Potency result in [4] and in assay [5] was “inactive” throughout.
Take `C[N+](C)(C)CCOC(=O)CCC(=O)OCC[N+](C)(C)C`: the Potency entry in [6], in [7], in assay [1], in [3], in [4] and in [5] was “inactive” in each case.
For `O=C(O)C1(C(=O)O)CCC1.[NH2-].[NH2-].[Pt+2]`, the Potency result in [6], in assay [7], in assay [1], in assay [9], in [3] and in [10] was “inactive” in each case. Also, the Potency result in assay [4] and in [5] was “inactive” in each case.
As for `Cc1oc(-c2ccccc2)nc1CCOc1cccc2c1ccn2CCC(=O)O`, the Potency entry in assay [6], in assay [7], in assay [1], in assay [9] and in [3] was “inactive” each time. Moreover, the Potency in assay [5] is 17.4 µM (active).
On to `CC(=O)c1ccc2c(c1)N(CCCN1CCC(CCO)CC1)c1ccccc1S2`, for which the Potency result in [1], in assay [3] and in assay [8] was “inactive” in each case.
Regarding `C=CCOC(=O)CCC1CCCCC1`, the Potency entry in assay [6], in [7], in assay [1], in [9], in assay [3] and in [8] was “inactive” throughout. The Potency result in assay [4] was “inactive”.
For the compound `CC(=O)OC[C@H]1O[C@@H](n2ncc(=O)[nH]c2=O)[C@H](OC(C)=O)[C@@H]1OC(C)=O`, the Potency entry in assay [6], in assay [7], in assay [1], in assay [8] and in assay [4] was “inactive” throughout. Moreover, the Potency in [10] was 1.5 µM (active).
As to `CCCCCCCCCc1ccc(OCCOCCO)cc1`, the Potency in [6] is 20.5 µM (active); in assay [7] it was 18.3 µM (active); in assay [10] it was 5.11 µM (active). In addition, the Potency entry in [1] and in assay [9] was “inactive” throughout.
`C[C@@H](c1ncncc1F)C(O)(Cn1cncn1)c1ccc(F)cc1F` (stereo partly drawn): the Potency result in [6], in assay [7], in assay [1], in assay [9], in assay [3] and in assay [8] was “inactive” in each case. Besides, the Potency entry in assay [4] and in assay [5] was “inactive” throughout.
`O=[N+]([O-])c1cccc(S(=O)(=O)O)c1`: the Potency entry in assay [6], in assay [2], in assay [9], in assay [3], in assay [8] and in [4] was “inactive” throughout. Moreover, in [5], the Potency entry is “inactive”.
As to `CCCCCCCC/C=C\CCCCCCCC(=O)OCC`, the Potency entry in [6], in assay [7], in assay [1], in assay [9], in assay [8] and in assay [4] was “inactive” in each case. Also, the Potency result in [5] was “inactive”.
For the compound `OCc1cc(C(O)CNCCCCCCOCCCCc2ccccc2)ccc1O` (stereo not drawn), the Potency entry in assay [6], in assay [1], in [9], in [3] and in assay [8] was “inactive” in each case.
Take `C[N+]1(C)CCC(OC(=O)C(O)(c2ccccc2)C2CCCC2)C1` (stereo not drawn): the Potency result in [6], in [7], in assay [1], in assay [9], in [8] and in [4] was “inactive” throughout.
Consider `CCC(Cl)CCC(Cl)C(Cl)CC(Cl)C(Cl)C(Cl)CCl` (stereo not drawn), for which the Potency entry in assay [7], in assay [1], in assay [9], in assay [3], in [10] and in assay [5] was “inactive” throughout.
Take `CCC(CC)Nc1ccc(C)c(C)c1`: the Potency entry in assay [7], in assay [2], in [9], in assay [3], in assay [10] and in assay [8] was “inactive” in each case.
As to `CCCCC/C=C\C/C=C\CCCCCCCC(=O)NC(C)c1ccccc1` (stereo not drawn), the Potency result in [6], in assay [1], in assay [9], in assay [3], in assay [10] and in assay [4] was “inactive” each time.
For the compound `COc1cc(Cl)ccc1Oc1ccc(Cl)cc1Cl`, the Potency entry in assay [7], in [1], in assay [9], in assay [8] and in assay [5] was “inactive” throughout.
As to `COc1cc(C(=O)OCCCN2CCCN(CCCOC(=O)c3cc(OC)c(OC)c(OC)c3)CC2)cc(OC)c1OC`, the Potency result in assay [6], in [1], in assay [9], in assay [10], in [8] and in [4] was “inactive” each time.
On to `CC(=O)[O][Al][O]C(C)=O`, for which the Potency result in assay [6], in assay [7], in [1], in [9], in [3] and in assay [8] was “inactive” in each case. In addition, in [4], the Potency entry was “inactive”.
As to `O=[N+]([O-])c1ccc2[nH]ncc2c1`, the Potency entry in assay [6], in assay [7], in assay [1], in assay [9], in assay [3] and in [8] was “inactive” each time. Moreover, the Potency entry in assay [4] and in assay [5] was “inactive” in each case.
As for `CCCNCC(O)COc1ccccc1C(=O)CCc1ccccc1` (stereo not drawn), the Potency entry in assay [7], in assay [1], in assay [9], in assay [3] and in [8] was “inactive” throughout.
For the compound `C/C(=C(\CCOP(=O)(O)O)SC(=O)c1ccccc1)N(C=O)Cc1cnc(C)nc1N`, the activity change, negative = cytotoxicity was -3.71% [at 5.95 µM] in assay [6] and 8.35% [at 6.95 µM] in assay [9]. The viability change, negative = cytotoxic in assay [7] was 2.62% [at 6.95 µM]. Also, the activity, negative = cytotoxic in [1] was 2.97% [at 6.95 µM]. Further, in assay [3], the activity, negative = cytotoxicity was -0.156% [at 8.39 µM]. Further, the activation is -6.29% [at 6.97 µM] in assay [4] and 7.58% [at 6.98 µM] in assay [5].
Regarding `O=C(O)C1(C(=O)Nc2ccc(Cl)cc2Cl)CC1`, the Potency result in assay [6], in assay [7], in assay [1], in [9], in assay [3] and in assay [8] was “inactive” in each case.
As for `Nc1ccc(N)c2c1C(=O)c1ccccc1C2=O`, the Potency result in [6], in assay [1], in [9], in assay [4] and in assay [5] was “inactive” in each case. Besides, the Potency in [3] was 21.7 µM (active).
